RAD52 inh: inhibitors of human RAD52 DNA annealing; inhibition, % at 18.7 µM; AID 651710; recombinant RAD52 DNA annealing, FRET fluorescence; 360,000 tested, 0.46% active;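 active = every replicate showing at least 50% inhibition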
RAD54 inh: RAD54 (human) branch migration inhibition; Q92698; RAD54 Holliday junction branch migration, FAM/BHQ fluorescence; inhibition, % at 10.4 µM; 360,000 tested, 0.14% active; AID 602329;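 active = mean normalized replicate activity at least 40 and at least half of replicates scoring 40 or more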;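 note: 0% = median of neutral control wells and 100% = median of positive control wells; inhibitors cause a drop in the FAM fluorescence signal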
Target sequence (Q92698 whole entry, looked up): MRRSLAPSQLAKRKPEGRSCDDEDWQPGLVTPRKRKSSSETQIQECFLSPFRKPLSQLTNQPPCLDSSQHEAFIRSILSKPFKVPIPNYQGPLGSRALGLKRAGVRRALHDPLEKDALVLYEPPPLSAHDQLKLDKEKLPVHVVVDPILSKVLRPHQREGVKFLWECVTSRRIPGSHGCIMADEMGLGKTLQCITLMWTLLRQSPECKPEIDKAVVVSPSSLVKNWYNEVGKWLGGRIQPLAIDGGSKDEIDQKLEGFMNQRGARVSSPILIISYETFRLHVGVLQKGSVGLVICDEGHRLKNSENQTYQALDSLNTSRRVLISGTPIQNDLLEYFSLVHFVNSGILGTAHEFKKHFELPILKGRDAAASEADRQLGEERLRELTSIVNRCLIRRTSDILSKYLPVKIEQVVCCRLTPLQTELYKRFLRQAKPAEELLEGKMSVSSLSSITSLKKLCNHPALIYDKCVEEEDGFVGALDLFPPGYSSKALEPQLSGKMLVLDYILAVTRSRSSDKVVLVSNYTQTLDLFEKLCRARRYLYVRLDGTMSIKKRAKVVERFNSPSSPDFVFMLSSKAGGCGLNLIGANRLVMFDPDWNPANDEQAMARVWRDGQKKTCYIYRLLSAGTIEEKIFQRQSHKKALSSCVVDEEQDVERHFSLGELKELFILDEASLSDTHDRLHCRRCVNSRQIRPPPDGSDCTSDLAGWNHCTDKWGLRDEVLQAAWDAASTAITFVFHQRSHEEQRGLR
CFTR F508del cor: correctors of CFTR F508del function in bronchial epithelial cells; AID 720511; CFBE cells, YFP halide quenching; stimulated with forskolin plus potentiator P3; % fluorescence drop versus neutral controls; activity (quench increase), % at 7.58 µM; 350,000 tested, 0.36% active;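 active = mean added fluorescence quench of at least 8% versus neutral control, with both replicates also reaching 8%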;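 note: cells transiently co-express mutant CFTR-F508del with the halide-sensitive YFP; corrector assay measuring rescue of mutant channel to the surface after 24 h compound exposure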
GSIS activator: primary screen for activators of insulin secretion dependent on glucose, INS-1E cells, GLuc reporter luminescence. 370,000 tested, 0.61% active. INS-1E GLuc reporter insulin secretion, 2-3 h. activation, % at 16.6 µM;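 active = lowest replicate activation of at least 40%, so every replicate reaches that level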;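 note: 0% = median of neutral control wells and 100% = median of IBMX positive control wells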
LGR2 antag: Drosophila LGR2 receptor signaling inhibition; HEK293 LGR2, CRE-luciferase, bursicon-stimulated, 4 h; inhibition, % at 9.99 µM; 380,000 tested, 0.35% active; AID 720647;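 active = drop in luminescence signal, shown as inhibition above about 50% in the replicate tests, limit read from the data, passing the limit was not always enough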;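 note: agonist challenge used bursicon conditioned medium at about half maximal strength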
EWS-Fli inh: inhibitors of EWS/Fli oncoprotein transcriptional activity. 350,000 tested, 0.67% active. A673 NR0B1-luciferase reporter, viability-normalised. inhibition, % at 12.6 µM;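 active = mean inhibition of at least 50% after viability correction, with every replicate also passing that limit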;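 note: firefly luciferase signal divided by Alamar Blue viability fluorescence both relative to DMSO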
The depositor's hits bear a star; nt = not tested or not shown; ! = not active in a repeat. Compounds with a hit are over-represented: about 1.8% of the library has one in this group of screens.

SMILES	RAD52 inh	RAD54 inh	CFTR F508del cor	GSIS activator	LGR2 antag	EWS-Fli inh
COc1ccc(CN2C(=O)c3ccccc3C2C(=O)NCC2CCCO2)c(OC)c1 (stereo not drawn)	nt	-4	nt	-6	-9	nt
COc1ccc(-c2nc3ccccc3s2)cc1	-12	nt	nt	1	80*	79*
CCOC(=O)/C=C1/SCC(=O)N1CC(=O)Nc1ccc2c(c1)CCC2	-316	-21	5	nt	-13	-2
CC(Sc1ncnc2sc(-c3ccccc3)cc12)C(N)=O (stereo not drawn)	-12	6	-2	-10	-30	-51
CC(=O)c1ccc(Nc2cc(C)nc3ccccc23)cc1	-11	nt	3	-10	4	31
CC(=O)NS(=O)(=O)c1ccc(NC(=O)/C=C/c2cn(-c3ccccc3)nc2-c2ccccc2)cc1	-16	-11	nt	-11	9	-6
CC(C)c1nnc(NC(=O)c2nc(S(=O)(=O)Cc3ccccc3)ncc2Cl)s1	-12	8	2	10	7	64*
COc1cc(CN2CCC(Cc3ccccc3)CC2)cc([N+](=O)[O-])c1O	-3	6	2	0	-7	4
COc1ccc(NC(=O)CCS(=O)(=O)c2ccccc2Cl)cc1S(=O)(=O)Nc1ccc(Cl)cc1	-56	nt	6	-18	3	57*
COCCN(C(=O)CSc1ncc(C(F)(F)F)cc1Cl)c1c(N)n(Cc2ccccc2)c(=O)[nH]c1=O	-2	nt	2	-12	nt	5
COc1ccc(NC(=O)N2[C@@H]3CNC[C@H]2C3c2ccc(-c3ccccc3C)cc2)cc1 (stereo partly drawn)	64*!	nt	-3	-12	11	-6
CO[C@@H]1CN(C)C(=O)c2cc(NC(=O)c3ccc(-c4ccccc4)cc3)ccc2OC[C@H](C)NC[C@H]1C	44	14	-9	15	0	54*
c1csc(CCCN2CCCCC2)c1	1	-1	-2	-8	-11	4
COc1ccc(C)cc1N1C(=N)/C(=C2/Nc3ccccc3S2)C(c2ccccc2)C1=O (stereo not drawn)	-10	-1	nt	nt	nt	66*
COc1ccc(CCN(C)C2CCCN(S(=O)(=O)N(C)C)C2)cc1OC (stereo not drawn)	-21	6	-1	1	-2	-3
CCN(CC)S(=O)(=O)c1cc(NC(=O)c2cccc(N3C(=O)CCC3=O)c2)ccc1Cl	-11	nt	-1	-3	-1	2
COc1ccccc1C(=O)Nc1ccc2c(c1)nc(CCNC(=O)c1ccccc1)n2C	8	1	-1	nt	-31	65*
C[C@@H]1CC2=C(C(=O)OC(C)(C)O2)[C@H](c2ccc(F)cc2)O1	5	nt	-3	56*	-67	0
COc1cc(C2c3cc4c(cc3OC(NNC(N)=S)C2C)OCO4)cc(OC)c1OC (stereo not drawn)	5	nt	2	19	2	61*
Cc1cc(-c2ccccc2)n(-c2ccc(C(=O)NC(C)C)cc2)n1	nt	-6	nt	nt	nt	nt
COc1cc(/C=N/Nc2nc(C)nc3c2cnn3-c2ccccc2)ccc1O	-8	nt	-3	-26	58*	35
C[C@H](CO)N1C[C@H](C)[C@@H](CN(C)Cc2ccccn2)Oc2cc(-c3ccc(C#N)cc3)ccc2S1(=O)=O	nt	nt	-3	-5	-8	-9
COc1ccc2nc(N(CCN(C)C)C(=O)c3ccc(C(=O)c4ccccc4)cc3)sc2c1	2	7	5	2	13	-8
COc1cc2c(cc1OC)/C(=C/C(C)=O)OC2	-1	nt	0	119*	-7	-3
COc1ccc(S(=O)(=O)Nc2ccc3c(c2)C(=O)N([C@H](C)CO)C[C@@H](C)[C@@H](CN(C)Cc2ccc(C(F)(F)F)cc2)O3)cc1	-26	7	9.2*	-23	12	17
SMILES	RAD52 inh	RAD54 inh	CFTR F508del cor	GSIS activator	LGR2 antag	EWS-Fli inh
Clc1ccc(N(CC2CO2)CC2CO2)cc1 (stereo not drawn)	2	nt	8.1*	nt	-5	0
Cc1ccccc1S(=O)(=O)N1CCCCN2[C@H](CO)[C@@H](c3ccc(-c4ccccc4)cc3)[C@H]2C1	70*	6	-3	nt	nt	19
CC(C)CCNC(=O)c1ccc2c(c1)N(C)C(=O)c1ccccc1S2	-6	-3	-3	-31	8	11
O=Nc1ccc(O)c2ncccc12	20	nt	16*	-33	-10	72*
O=C(NCCc1ccccc1)c1cc([N+](=O)[O-])ccc1N1CCOCC1	-10	2	1	18	6	-5
COC(=O)c1ccc(Cn2c(O)c(N=NC(N)=S)c3ccccc32)o1	-5	nt	3	64*	-10	21
CC(=O)Nc1ccc(NC(=O)C(C)OC(=O)/C=C/c2cn(-c3ccccc3)nc2-c2cccnc2)cc1 (stereo not drawn)	nt	nt	nt	392*	3	nt
CC(C)Oc1ccc(S(=O)(=O)N2CCOCC2)cc1NC(=O)CCCSc1ccccc1	-3	-11	8.4*	-16	-21	5
CCOc1ccc(CCNC(=O)c2cc(C)on2)cc1OCC	-6	3	1	55*	-6	nt
CCn1c2ccccc2c2cc(Nc3cc(C)nc4ncnn34)ccc21	27	2	0	2	0	64*
Cc1occc1C(=O)NCc1cccc(CNC(=O)c2ccoc2C)c1	nt	8	nt	nt	nt	nt
O=C(O)CCCCCCCCc1cn(Cc2ccc(C(=O)c3ccccc3)cc2)nn1	-8	-5	14*	15	11	54*
O=C(O)c1ccc(S(=O)(=O)NN=Cc2c[nH]c3ccccc23)cc1	-10	nt	1	16	12	4
COCC#Cc1cnc2c(c1)C(=O)N([C@@H](C)CO)C[C@@H](C)[C@@H](CN(C)C(=O)C1CCC1)O2	11	-7	3	19	3	-17
O=C(Nc1ccc(CN2CCOCC2)cc1)c1ccc(-c2cccc(Cl)c2)o1	nt	-8	nt	nt	nt	nt
C[C@@H]1CN([C@H](C)CO)C(=O)c2cc(NC(=O)Nc3ccccc3)ccc2O[C@@H](C)CCCCO[C@H]1CN(C)Cc1ccc2c(c1)OCO2	61*	-11	1	-33	-22	10
CCCC/C(O)=C1\C(=O)CC(C)(C)CC1=Nc1ccccc1OC	-7	-2	-1	-18	0	9
CNc1nc(SCc2ccccc2)nc(N2CCOCC2)n1	nt	3	nt	50*	-12	nt
N#Cc1c(NC(=O)c2ccco2)sc2c1CCC2	-26	-6	-1	-8	-73	nt
CCOc1nc(NC(=O)NS(=O)(=O)Oc2ccccc2Cl)nc(-c2ccccc2)n1	nt	7	nt	60*	-2	nt
COc1ccc(CC(=O)N2N=C(c3ccncc3)CC2(O)C(F)(F)F)cc1 (stereo not drawn)	-21	nt	6	-16	9	53*
O=C(O)c1cccc(COc2ccc3c(c2)CCC3)c1	-20	-12	-1	-5	101*	88*
Cc1ccc(S(=O)(=O)n2cc(-c3ccccc3)c3ccccc32)cc1	-13	-2	1	12	-22	60*
Cc1nc2ccccc2c2nc(NC(=O)C(F)(F)F)nn12	-9	-2	-1	50*	-7	1
Cc1ccc(C(=O)Nc2ccc3c(c2)OCCO3)c(Cl)c1	4	4	-3	2	82*	63*
Cc1nn(-c2ccccc2)c(N)c1Sc1ccc([N+](=O)[O-])cc1	nt	nt	nt	-13	-11	nt

Compound activity from PubChem.
